These results are taken from PubChem BioAssay (EPA / NIEHS).

Active and inactive are the calls of the source. The calls were made as follows: active = hit-call score of the fitted dose curve at least 0.9, where 1 is the maximum; inactive = score below 0.9.

Read-out in the assay: CFLAR gene, CFLAR (gene 8837)
Put plainly: LTEA_HepaRG_CFLAR: Life Technologies and Expression Analysis (LTEA) Assay for CFLAR gene using HepaRG (AID 2283455). The conditions noted are these: mRNA level, 48 h; actives raise or lower the signal. On the procedure: LTEA_HepaRG is a cell based, multiplexed-readout assay that uses HepaRG, a human liver cell line, with measurements taken at 48 hours after chemical dosing on a 96-well plate.LTEA_HepaRG_CFLAR is one of 102 assay component(s) measured in the LTEA HepaRG cell culture assay. It is a marker of Cell proliferation, survival, death.Data from the assay component LTEA_HepaRG_CFLAR was analyzed into 1 endpoint. This assay endpoint, LTEA_HepaRG_CFLAR, was analyzed with bidirectional fitting relative to DMSO as the negative control and baseline of activity. Using a type of inducible reporter, measures of mRNA induction for gain or loss-of-signal activity can be used to understand regulation of transcription factor activity. To generalize the intended target to other relatable targets, this assay endpoint is annotated to the cell cycle intended target family, where the subfamily is Cell proliferation, survival, death.
A total of 1060 chemcials from the ToxCast library were tested in eight-point concentration-response experiments. Cell culture and cytotoxicity assays were conducted at Thermo Fisher Scientific's Custom Services facility (Madison, WI). A single lot of human HepaRG cells (Thermo Fisher Scientific, Frederick, MD) was used for the cell culture experiments. 96-well format collagen type I coated plates of human HepaRG cells were prepared using established methods. Briefly, cryopreserved HepaRG cells were thawed, plated at a density of approximately 100,000 cells/well in HepaRG Thaw, Plate, and General Purpose media (HPRG770, Thermo Fisher Scientific), and incubated for 48 hours. 0.5% DMSO was selected as vehicle control to balance the requisite need of DMSO in HepaRG cultures to maintain differentiation (for example, baseline metabolism, proportions of hepatocytes vs. cholangiocytes), while enabling further hepatic receptor pathway activation (for example, PXR and CAR) in response to chemical exposure. 48 hours after plating, the culture medium was replaced with HepaRG Serum-Free Incudtion Media. Cells were exposed to each test chemical in duplicate and maintained in CO2 incubators for another 48 hours. Chemical plates were thawed to room temperature and 200x concentrations of treatment groups were prepared. 8-point conentration-reponse curves were made with the highest exposure at 100 uM, followed by half-log dilutions, all in 0.5% DMSO. Each test plate contained variouse controls, induction positive controls (1mM phenobarbital), cytotoxicity positive controls ([…] aflatoxin B1), vehicle controls (0.5% DMSO), and total lysis controls (0.5% DMSO). Cell morphology images were taken using an Essen IncuCyte FLR automated microscope, with six 96-well plates imaged in about 24 minutes. Images were captured and exported and JPEG files. Spent culture media was transfered to black-well plates for the LDH assay, and remaining media was sorted at -80 C for later use. Cells were treated with RLT buffer and frozen until shipped for gene expression analysis. Total RNA was isolated from the cell suspension in 75 uL of Buffer RLT (Qiagen, Germantown, MD 20874) by Quintiles/Expression Analysis (Durham, NC) using a custom isolation procedure. Total RNA from each plate well was transferred to a preamplification plate. Fluidigm's 96.96 Dynamic ArrayTM (Fluidigm, Amsterdam, the Netherlands) technology was used for gene expression analyses by quantitative reverse transcription polymerase chain reaction (qRT-PCR, performed by Quintiles/Expression Analysis, Durham, NC)89. Standard TaqManTM Assays (Applied Biosystems/ThermoFisher Scientific, Foster City, CA) were used to assess the expression of 93 genes selected based on their selectivity and sensitivity to important hepatic receptors known to be modulated by environmental chemicals; importance in human hepatocyte functionality; and hepatotoxicity. […]
Take `COCC(C)N(C(=O)CCl)c1c(C)csc1C` (stereo not given): the outcome was inactive.
With `CC(C)C1(C)N=C(c2ncccc2C(=O)O)NC1=O` (stereo not given), the compound was called inactive.
`COCC(=O)N(c1c(C)cccc1C)C(C)C(=O)OC` (stereo not given): the compound was classed as inactive.
Still for that read-out and setting: the value for `CC1(C)CON(Cc2ccccc2Cl)C1=O` was “inactive”; that for `Cc1nc(N(C)C)nc(OC(=O)N(C)C)c1C` was “inactive”.
As to `CCCCC(O)(Cn1cncn1)c1ccc(Cl)cc1Cl` (stereo not given), the half-maximal activity concentration (AC50) (as a rule, the concentration giving half of the maximal activity seen) was 66.5 µM (active).
For `COc1cc(OC)nc(NC(=O)NS(=O)(=O)c2ncccc2OCC(F)(F)F)n1`, the call was inactive.
Same read-out and setting: the value for `Cc1ccc(N=CN(C)C=Nc2ccc(C)cc2C)c(C)c1` was “inactive”; that for `CN=C=S` was “inactive”.
On the same count and under the same terms, in the case of `Cc1cc(C)nc(Nc2ccccc2)n1` it was “inactive”; in that of `COC(=O)c1c(C(F)F)nc(C(F)(F)F)c(C2=NCCS2)c1CC(C)C`, “inactive”; in that of `CC1(C)C(C(=O)OC(C#N)c2cccc(Oc3ccccc3)c2)C1(C)C` (stereo not given), “inactive”.
The same measure, in the same setting: in the case of `CCNP(=S)(OC)O/C(C)=C/C(=O)OC(C)C` (stereo not given) it was “inactive”; in that of `COC(=O)NS(=O)(=O)c1ccc(N)cc1`, “inactive”.
As to `OC(c1ccc(Cl)cc1)(c1ccc(Cl)cc1)C(Cl)(Cl)Cl`, the result was inactive.
Take `CCOc1nc(C(Cl)(Cl)Cl)ns1`: the AC50 is 0.912 µM (active).
In the case of `Clc1nc(Cl)nc(Nc2ccccc2Cl)n1`, the call was inactive.
Regarding `CC1(C)C(C=C(Cl)Cl)C1C(=O)OC(C#N)c1cccc(Oc2ccccc2)c1` (stereo not given), the compound was classed as inactive.
Take `C=CCOC(=O)C(C)(C)OC(=O)c1cc(-n2c(=O)cc(C(F)(F)F)n(C)c2=O)ccc1Cl`: the compound was classed as inactive.
Take `CC(C)NC(=O)N1CC(=O)N(c2cc(Cl)cc(Cl)c2)C1=O`: the half-maximal activity concentration (AC50) was 20.2 µM (active).
In the case of `O=C(O)c1c(Cl)ccc2cc(Cl)cnc12`, the result was inactive.
For the compound `CCCCOCN(C(=O)CCl)c1c(CC)cccc1CC`, the compound was classed as inactive.
Still for that read-out and setting: in the case of `Clc1cccc(C(Cl)(Cl)Cl)n1` it was “inactive”; in that of `CCCN(CC)CC1COC2(CCC(C(C)(C)C)CC2)O1` (stereo not given), “inactive”; in that of `CC1(C)CCC(=Cc2ccc(Cl)cc2)C1(O)Cn1cncn1` (stereo not given), “inactive”.
On the same count and under the same terms, the value for `CCOP(=S)(OCC)Oc1nc(Cl)n(C(C)C)n1` was “inactive”; that for `COP(=O)(OC)O/C(C)=C/C(=O)N(C)C` was “inactive”; that for `N#Cc1c(Cl)cccc1Cl` was “inactive”.
Same read-out and setting: in the case of `CSC(=O)c1c(C(F)F)nc(C(F)(F)F)c(C(=O)SC)c1CC(C)C` it was “inactive”; in that of `COCc1cnc(C2=NC(C)(C(C)C)C(=O)N2)c(C(=O)O)c1` (stereo not given), “inactive”.
Take `Cn1c(-c2ccccc2)cc(-c2ccccc2)[n+]1C`: the half-maximal activity concentration (AC50) is 82.3 µM (active).
As to `CCC(C)n1c(=O)[nH]c(C)c(Br)c1=O` (stereo not given), the compound was called inactive.
Turning to `COc1cc(Cl)c(OC)cc1Cl`, the compound was called inactive.
The same measure, in the same setting: the value for `Cc1c(COC(=O)[C@@H]2[C@H](/C=C(\Cl)C(F)(F)F)C2(C)C)cccc1-c1ccccc1` was “inactive”; that for `Nc1c(Cl)c(Cl)nc(C(=O)O)c1Cl` was “inactive”; that for `CC(C)Oc1cccc(NC(=O)c2ccccc2C(F)(F)F)c1` was “inactive”.
The same measure, in the same setting: in the case of `Nc1c(Cl)c(F)nc(OCC(=O)O)c1Cl` it was “inactive”; in that of `CO/N=C(/C1=NOCCO1)c1ccccc1Oc1ncnc(Oc2ccccc2Cl)c1F`, “inactive”.
Regarding `N#Cc1c[nH]cc1-c1cccc2c1OC(F)(F)O2`, the concentration at half-maximal activity (AC50) is 14.7 µM (active).
In the case of `CCN(CC)C(=O)C(C)Oc1cccc2ccccc12` (stereo not given), the call was inactive.
